Assay results published in PubChem BioAssay (NCI).
Compounds without any hit were thinned out: in the full panel of roughly 83,000, 20% have a hit.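 A percent growth of 40 corresponds to 60% growth inhibition; 0 means no net growth; -100 means all cells died. Active threshold: below 10.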 The source made the active and inactive calls.

Test system: 786-0 renal
Test: NCI-60 one-dose screen, 48 h (100 = growth as untreated, 0 = no growth, -100 = all killed)
Conditions: 10 µM

Row | Structure (SMILES) | growth
1 | C=CCNCCN1C(=O)c2ccc3c4c(ccc(c24)C1=O)C(=O)N(CCNCC=C)C3=O | -2.95% (active)
2 | COc1cc(C)ccc1Oc1nc(Nc2ccc(N3CCOCC3)cc2)ncc1NC(=O)Nc1cc(C(F)(F)F)cc(C(F)(F)F)c1 | 55% (inactive)
3 | COc1cccc(CNc2cccc3cn[nH]c23)c1O | 105% (inactive)
4 | NS(=O)(=O)Oc1ccc(NC(=O)C2CCCCCC2)cc1 | 107% (inactive)
5 | COc1ccc(-c2n[nH]nc2-c2cc(OC)c3c(c2OC)OCO3)cc1 | 65.6% (inactive)
6 | CCCN(CCC)C(=O)[C@H](CC)[C@@H]1CC[C@@H](C)[C@@H]([C@H](C)[C@@H](O)[C@@H](C)C(=O)[C@H](CC)C2O[C@]3(C=C[C@@H](O)[C@]4(CC[C@@](C)([C@H]5CC[C@](O)(CC)[C@H](C)O5)O4)O3)[C@H](C)C[C@@H]2C)O1 (stereo partly specified) | 15.8% (inactive)
7 | COc1cc(-c2nc3ccccc3o2)cc(CN2CCCCC2)c1O | 94.7% (inactive)
8 | CC(=O)N[C@H](C(=O)N[C@@H](CCCNC(=N)N)C(=O)N[C@@H](CCCCN)C(=O)N[C@@H](CCCNC(=N)N)C(=O)N[C@]1(C)CCC/C=C\CCC[C@@](C)(C(=O)N[C@@H](CC(C)C)C(=O)N[C@@H](CC(C)C)C(=O)N[C@@H](CCC(N)=O)C(=O)N[C@@H](CCC(=O)O)C(=O)N[C@@H](CCCNC(=N)N)C(=O)N[C@@H](CCC(=O)O)C(=O)N[C@@H](CC(C)C)C(=O)N[C@H](C(=O)N[C@@H](CCC(=O)O)C(N)=O)C(C)C)NC(=O)[C@H](CCCNC(=N)N)NC(=O)[C@H](CC(C)C)NC1=O)C(C)C | 98.1% (inactive)
9 | S=C(NCc1ccccc1)NCc1ccccc1 | 96.6% (inactive)
10 | CC(C)c1ccc(C(C)C(=O)N(CC2=C(C(C)c3ccccn3)c3ccccc3C2)C(C)C)cc1 (stereo unspecified) | 40.9% (inactive)
11 | COc1cc(/C=C2\CCCC3=C2NC(N)=NC3c2cc(OC)c(OC)c(OC)c2)cc(OC)c1OC (stereo unspecified) | -20.1% (active)
12 | COc1ccc(-c2cc(-c3ccc(Cl)cc3)nc(SCCCC(=O)NO)n2)cc1 | 3.69% (active)
13 | CC(C)CCN(CCC(C)C)CC(=O)Nc1ccc(S(=O)(=O)c2ccc(NC(=O)CN(CCC(C)C)CCC(C)C)cc2)cc1 | 18% (inactive)
14 | CN(C)CCCOc1ccccc1NC1=C(Cl)C(=O)C(Nc2ccccc2OCCCN(C)C)=C(Cl)C1=O | -95.4% (active)
15 | CC(C)(C)c1nn(-c2ccccc2)c2c1CC1(CN2Cc2ccc(Cl)cc2)C(=O)c2ccccc2C1=O | 86.7% (inactive)
16 | N#CCc1csc(Cc2ccccc2)n1 | 108% (inactive)
17 | COc1ccc(/C=C/c2nnc(/C=C/c3ccc(OC)c(OC)c3)o2)cc1OC | 12.8% (inactive)
18 | NS(=O)(=O)c1ccc(Br)cc1 | 89% (inactive)
19 | CCOC(=O)CC(S(=O)(=O)c1ccccc1)S(=O)(=O)c1ccccc1 | 115% (inactive)
20 | Nc1nc(N)c(N)c(Nc2ccc(CCO)cc2)n1 | 109% (inactive)
21 | CCN(CC)CCOc1ccc2c(c1O)C(=O)c1ccccc1C2=O | 80.1% (inactive)

Test system: COLO 205 colon
Test: as above
Conditions: 10 µM

Row | Structure (SMILES) | growth
22 | Cc1ccc(C)c(COc2cc(NC(=O)c3ccc4c(c3)OCO4)ccc2N(C)S(C)(=O)=O)c1 | -68.3% (active)
23 | CCOC(=O)c1cc(C(=O)c2ccc(Cl)cc2)n2ccc(-c3cc[n+](CC(=O)c4ccc(OC)cc4)cc3)cc12 | 42.8% (inactive)
24 | Clc1ccc(C2=NN=C3C(Cc4ccccc4)=Nc4ccccc4N3C2)cc1 | 105% (inactive)
25 | O=C1c2ccccc2C(=O)c2c1ccc(C(Br)Br)c2[N+](=O)[O-] | 69.6% (inactive)
26 | COc1ccc(-c2nc(-c3nc4ccc(C)cc4[nH]3)cc3c2[nH]c2ccccc23)cc1 | 46.9% (inactive)
27 | C(=N\Nc1ncnc2sc3c(c12)CCNC3)/c1cccc2ccccc12 | 63.5% (inactive)
28 | CC(=O)N[C@H](C(=O)N[C@@H](CCCNC(=N)N)C(=O)N[C@@H](CCCCN)C(=O)N[C@@H](CCCNC(=N)N)C(=O)NC(C(=O)N[C@@H](CC(C)C)C(=O)N[C@@H](CCCNC(=N)N)C(=O)N[C@@]1(C)CCC/C=C\CCC[C@@](C)(C(=O)N[C@@H](CCCNC(=N)N)C(=O)N[C@@H](CCC(=O)O)C(=O)N[C@@H](CC(C)C)C(=O)N[C@H](C(=O)N[C@@H](CCC(=O)O)C(N)=O)C(C)C)NC(=O)[C@H](CCC(N)=O)NC(=O)[C@H](CC(C)C)NC(=O)[C@H](CC(C)C)NC1=O)[C@@H](C)O)C(C)C (stereo partly specified) | -53% (active)
29 | Cc1noc(C)c1CSc1ccccc1C(=O)N1CCN(c2cccc(C(F)(F)F)c2)CC1 | 74.2% (inactive)
30 | C=CCn1c(SCC(=O)Nc2ccc(C(=O)/C=C/c3ccc(OC)cc3)cc2)nnc1-c1ccc(OC)c(OC)c1 | 114% (inactive)
31 | CNC(=O)c1cc(Oc2ccc3c(c2)sc2nc(-c4ccc(N)cc4)cn23)ccn1 | -11.1% (active)
32 | C/C(=N\O)c1ccc(NC(=O)CSc2nnc(-c3ccccc3)n2-c2ccccc2)cc1 | 53.3% (inactive)
33 | CCN(CC)CCCC(C)Nc1c2ccc(Cl)cc2nc2ccc(OC)cc12 (stereo unspecified) | -71.9% (active)
34 | CC[C@@H](C(=O)[C@@H](C)[C@@H](O)[C@H](C)[C@@H]1O[C@@H]([C@@H](CC)C(=O)N(CC)CC)CC[C@@H]1C)C1O[C@]2(C=CC(=O)[C@]3(CC[C@@](C)([C@H]4CC[C@](O)(CC)[C@H](C)O4)O3)O2)[C@H](C)C[C@@H]1C (stereo partly specified) | 12.2% (inactive)
35 | O=S(=O)(Oc1ccc(-c2ccc3sccc3c2)cc1)c1ccccc1 | 109% (inactive)
36 | COc1ccc(-c2cc(-c3ccc(Cl)cc3)nc(SCCCCCCC(=O)NO)n2)cc1OC | 66.4% (inactive)
37 | CN1C(=O)C2(Nc3cc(Cl)ccc3S2)c2cc(Cl)ccc21 (stereo unspecified) | 93.2% (inactive)
38 | Nc1ccc(/C=N/Nc2ccnc3c(O)cccc23)c2cccnc12 | 104% (inactive)
39 | CN(C)CCOc1ccccc1NC1=C(Cl)C(=O)C(Nc2ccccc2OCCN(C)C)=C(Cl)C1=O | -62% (active)
40 | CCn1c(SCCc2ccccc2)nnc1-c1nn(-c2ccc(Cl)cc2Cl)c(-c2ccc(Cl)cc2)c1C | 77.7% (inactive)
41 | C=CCNCCN1C(=O)c2ccc3c4c(ccc(c24)C1=O)C(=O)N(CCNCC=C)C3=O | -90.5% (active)

Row | Structure (SMILES) | growth
42 | COc1cc(C)ccc1Oc1nc(Nc2ccc(N3CCOCC3)cc2)ncc1NC(=O)Nc1cc(C(F)(F)F)cc(C(F)(F)F)c1 | 109% (inactive)
43 | COc1cccc(CNc2cccc3cn[nH]c23)c1O | 110% (inactive)
44 | NS(=O)(=O)Oc1ccc(NC(=O)C2CCCCCC2)cc1 | 112% (inactive)
45 | COc1ccc(-c2n[nH]nc2-c2cc(OC)c3c(c2OC)OCO3)cc1 | 12.9% (inactive)
46 | CCCN(CCC)C(=O)[C@H](CC)[C@@H]1CC[C@@H](C)[C@@H]([C@H](C)[C@@H](O)[C@@H](C)C(=O)[C@H](CC)C2O[C@]3(C=C[C@@H](O)[C@]4(CC[C@@](C)([C@H]5CC[C@](O)(CC)[C@H](C)O5)O4)O3)[C@H](C)C[C@@H]2C)O1 (stereo partly specified) | -64.2% (active)
47 | COc1cc(-c2nc3ccccc3o2)cc(CN2CCCCC2)c1O | 113% (inactive)
48 | CC(=O)N[C@H](C(=O)N[C@@H](CCCNC(=N)N)C(=O)N[C@@H](CCCCN)C(=O)N[C@@H](CCCNC(=N)N)C(=O)N[C@]1(C)CCC/C=C\CCC[C@@](C)(C(=O)N[C@@H](CC(C)C)C(=O)N[C@@H](CC(C)C)C(=O)N[C@@H](CCC(N)=O)C(=O)N[C@@H](CCC(=O)O)C(=O)N[C@@H](CCCNC(=N)N)C(=O)N[C@@H](CCC(=O)O)C(=O)N[C@@H](CC(C)C)C(=O)N[C@H](C(=O)N[C@@H](CCC(=O)O)C(N)=O)C(C)C)NC(=O)[C@H](CCCNC(=N)N)NC(=O)[C@H](CC(C)C)NC1=O)C(C)C | 102% (inactive)
49 | S=C(NCc1ccccc1)NCc1ccccc1 | 107% (inactive)
50 | CC(C)c1ccc(C(C)C(=O)N(CC2=C(C(C)c3ccccn3)c3ccccc3C2)C(C)C)cc1 (stereo unspecified) | 35.7% (inactive)
51 | COc1cc(/C=C2\CCCC3=C2NC(N)=NC3c2cc(OC)c(OC)c(OC)c2)cc(OC)c1OC (stereo unspecified) | -0.149% (active)
52 | COc1ccc(-c2cc(-c3ccc(Cl)cc3)nc(SCCCC(=O)NO)n2)cc1 | 2.04% (active)
53 | CC(C)CCN(CCC(C)C)CC(=O)Nc1ccc(S(=O)(=O)c2ccc(NC(=O)CN(CCC(C)C)CCC(C)C)cc2)cc1 | 29.6% (inactive)
54 | CN(C)CCCOc1ccccc1NC1=C(Cl)C(=O)C(Nc2ccccc2OCCCN(C)C)=C(Cl)C1=O | -64.9% (active)
55 | CC(C)(C)c1nn(-c2ccccc2)c2c1CC1(CN2Cc2ccc(Cl)cc2)C(=O)c2ccccc2C1=O | 117% (inactive)
56 | N#CCc1csc(Cc2ccccc2)n1 | 117% (inactive)
57 | COc1ccc(/C=C/c2nnc(/C=C/c3ccc(OC)c(OC)c3)o2)cc1OC | 22% (inactive)
58 | NS(=O)(=O)c1ccc(Br)cc1 | 98.5% (inactive)
59 | CCOC(=O)CC(S(=O)(=O)c1ccccc1)S(=O)(=O)c1ccccc1 | -87.1% (active)
60 | Nc1nc(N)c(N)c(Nc2ccc(CCO)cc2)n1 | 95.5% (inactive)
61 | CCN(CC)CCOc1ccc2c(c1O)C(=O)c1ccccc1C2=O | 46.6% (inactive)
